Experimental data as given in PubChem BioAssay AID2284381 (EPA ToxCast).
Results filed as inconclusive are left out. Active and inactive are the calls of the source. The calls were made as follows: active = hit-call score of the fitted dose curve at least 0.9, where 1 is the maximum; inconclusive = response in the unintended direction; inactive = score below 0.9.

Tested on: Japanese medaka Retinoid X Receptor beta (RXRb), gene 100125505
Assay: ATG_jmRXRb_EcoTox2: Attagene TRANS-FACTORIAL EcoTox-2 HepG2 Assay for Japanese medaka Retinoid X Receptor beta (RXRb)
Experimental: ATG_EcoTox2 is a cell-based, multiplexed assay created by modifying the existing Attagene TRANS-FACTORIAL system to include a panel of nuclear receptors from some or all the following species: human (Homo sapiens), african clawed frog (Xenopus laevis), rainbow trout (Oncorhynchus mykiss), japanese medaka (Oryzias latipes), and zebrafish (Danio rerio). The ECOTOX2-FACTORIAL format uses HepG2, a human liver cell line, with measurements taken at 24 hours after chemical dosing in a 24-well plate. ATG_jmRXRb_EcoTox2 is one of 29 assay components calculated in the ATG_EcoTox2 assay. It is designed to make measurements of mRNA induction, a form of inducible reporter, as detected with fluorescence intensity signals by Reverse transcription polymerase chain reaction (RT-PCR) and Capillary electrophoresis technology.The assay endpoint ATG_jmRXRb_EcoTox2 was analyzed in the positive analysis fitting direction relative to DMSO as the negative control and baseline of activity. Using a type of inducible reporter, measures of mRNA for gain-of-signal activity can be used to understand the reporter gene at the transcription factor-level as they relate to the gene RXRb. Furthermore, this assay endpoint can be referred to as a primary readout, because this assay has produced multiple assay endpoints where this one serves a reporter gene function. To generalize the intended target to other relatable targets, this assay endpoint is annotated to the nuclear receptor intended target family, where the subfamily is non-steroidal.
Human liver HepG2 cells are transiently transfected with multiple reporter transcription units (MRTUs) in 6-well plates using FuGene 6 reagent (Roche; 3 ml FuGene/1 mg DNA). The MRTU constructs are regulated by a cis-regulating element (promoter). Each RTU expresses a GAL4-UAS that regulates the transcription of a nearby target reporter gene sequence. A major difference between the CIS and TRANS system is that in CIS activities of endogenous TFs are measured, whereas the TRANS assay evaluates changes in activities of exogenous, chimeric NR-Gal4 proteins. […] At the end of 24 hour incubation, total RNA was isolated using TriZol reagent (Invitrogen). The isolated RNA is then reverse-transcribed using oligo(dT) primer and Mo-MLV reverse transcriptase (Invitrogen) with DNAse I (Ambion) treatment for 30 min. The one-tenth of the produced cDNA was amplified by PCR using Taq DNA polymerase (Invitrogen) and two reporter sequence-specific primers. The PCR products were fluorescently labeled by primer extension with 6-arboxyfluorescein (6-FAM) 5'-labeled reporter sequence-specific primer (2 min at 95 C, 20 s at 68 C and 10 min at 72 C) and these products were digested with 5U of HpaI (New England Biolabs) for 2h at 37 C. The fragments were purified using Qiaquick PCR columns (Qiagen), analyzed on an ABI 3130xL genetic analyzer (Applied Biosystems) with peak positions identified by using a set of X-rhodamine (ROX)-labeled MapMarker1000 molecular weight standards (BioVentures). The raw capillary electrophoresis data was processed using Attagraph software (Attagene).

Row | SMILES | AC50 | outcome
1 | Cc1cccc(Nc2cc(Cl)nc(SCC(=O)O)n2)c1C | 27.4 µM (active) | –
2 | CC(C)(Oc1ccc(CCNC(=O)c2ccc(Cl)cc2)cc1)C(=O)O | – | inactive
3 | CC(C)(Oc1ccc(Cl)cc1)C(=O)O | – | inactive
4 | CN(CCOc1ccc(CC2SC(=O)NC2=O)cc1)c1ccccn1 (stereo not given) | 12.9 µM (active) | –
5 | CC(c1cc2ccccc2s1)N(O)C(N)=O (stereo not given) | – | inactive
6 | Cc1ccc(C)c(OCCCC(C)(C)C(=O)O)c1 | 50 µM (active) | –
7 | C=C(c1ccc(C(=O)O)cc1)c1cc2c(cc1C)C(C)(C)CCC2(C)C | 0.00302 µM (active) | –
8 | Cc1nc(-c2ccc(C(F)(F)F)cc2)sc1C(=O)NCc1ccc(OC(C)(C)C(=O)O)cc1 | – | inactive
9 | C[C@@H]1C[C@H]2[C@@H]3CCC4=CC(=O)C=C[C@]4(C)[C@@]3(F)[C@@H](O)C[C@]2(C)[C@@]1(O)C(=O)COP(=O)(O)O | – | inactive
10 | CC(C)(Oc1ccc(C2CC2(Cl)Cl)cc1)C(=O)O (stereo not given) | – | inactive
